{"source": "the OligoGym collection", "data": [{"target": "SLC25A3", "test": "pooled miR-30 sensor sort-seq; sequence = guide strand", "conditions": "shRNA", "values": [{"sequence": "TTTAAATCCAAGTCTCTTGAGG", "sensor-assay potency score (higher = more potent)": -0.533}, {"sequence": "TTAAGTGTAACTGAGAATCCGT", "sensor-assay potency score (higher = more potent)": 0.392}, {"sequence": "TTGAGGACCAGAGAAGCACTGC", "sensor-assay potency score (higher = more potent)": 0.0253}, {"sequence": "TACAAATGTTACAACCAGCTGC", "sensor-assay potency score (higher = more potent)": 0.505}]}, {"target": "SLC25A41", "test": "pooled miR-30 sensor sort-seq; sequence = guide strand", "conditions": "shRNA", "values": [{"sequence": "TTCAAGGTTGTTGTCATGCATG", "sensor-assay potency score (higher = more potent)": -1.11}, {"sequence": "TCCTGTGTCCAGTACCTGCTGT", "sensor-assay potency score (higher = more potent)": -0.625}, {"sequence": "TGCATGTACACCTTGGCTCTGT", "sensor-assay potency score (higher = more potent)": -0.291}, {"sequence": "TAGAGCAAGTGTTCTGAGGTTC", "sensor-assay potency score (higher = more potent)": 0.286}, {"sequence": "TTGGTGAAGTTCGTCTTGGAGG", "sensor-assay potency score (higher = more potent)": -1.22}, {"sequence": "TACACCACATAGCTGATGCCAC", "sensor-assay potency score (higher = more potent)": -0.548}, {"sequence": "ATACTCAGGAGCAATCTTGAGC", "sensor-assay potency score (higher = more potent)": -0.858}, {"sequence": "TTGCACTGCTCGAATACGGAGA", "sensor-assay potency score (higher = more potent)": -0.376}, {"sequence": "TCTCGCTGCAAGATCTGCCTGG", "sensor-assay potency score (higher = more potent)": -0.421}, {"sequence": "TAGACCTGCATGTACACCTTGG", "sensor-assay potency score (higher = more potent)": -0.353}, {"sequence": "TATTCCACAGAAGTAATTCTTG", "sensor-assay potency score (higher = more potent)": -0.218}, {"sequence": "TAGACAGCCAGGTCGGTGCAGG", "sensor-assay potency score (higher = more potent)": -0.911}]}, {"target": "SLC25A5", "test": "pooled miR-30 sensor sort-seq; sequence = guide strand", "conditions": "shRNA", "values": [{"sequence": "TTCTCTTGTCCACACCACCCAG", "sensor-assay potency score (higher = more potent)": -1.25}, {"sequence": "TTGTAGATCTTAACCAGGCAGT", "sensor-assay potency score (higher = more potent)": -0.456}, {"sequence": "TTGTATTGCTTATCTGCAGTGA", "sensor-assay potency score (higher = more potent)": -0.0407}, {"sequence": "TATAATGCCTTTGTATTGCTTA", "sensor-assay potency score (higher = more potent)": 0.347}, {"sequence": "TACAAGACAAGCACAAAAGCAC", "sensor-assay potency score (higher = more potent)": 0.0644}, {"sequence": "TTGCTTATCTGCAGTGATCTGC", "sensor-assay potency score (higher = more potent)": -0.049}, {"sequence": "TTCATCACGAGCAATCTTCCGC", "sensor-assay potency score (higher = more potent)": -0.132}, {"sequence": "TTATCTTTGAAGGCGAAGTTAA", "sensor-assay potency score (higher = more potent)": -1.05}, {"sequence": "AGATTTGTAGATCTTAACCAGG", "sensor-assay potency score (higher = more potent)": -1.69}, {"sequence": "TTTGTATTGCTTATCTGCAGTG", "sensor-assay potency score (higher = more potent)": -0.375}, {"sequence": "TTGTATTTATCTTTGAAGGCGA", "sensor-assay potency score (higher = more potent)": -0.168}, {"sequence": "TTATCTGCAGTGATCTGCTTGC", "sensor-assay potency score (higher = more potent)": 0.187}, {"sequence": "TTGCAGTGTCATAGATACCGAA", "sensor-assay potency score (higher = more potent)": -0.793}, {"sequence": "TTGCTTCCCATTTTCAACCAGT", "sensor-assay potency score (higher = more potent)": -0.278}, {"sequence": "TGCAGTGTCATAGATACCGAAG", "sensor-assay potency score (higher = more potent)": -1.43}, {"sequence": "TGCCTTTGTATTGCTTATCTGC", "sensor-assay potency score (higher = more potent)": -0.404}, {"sequence": "TCACGAGCAATCTTCCGCCAGC", "sensor-assay potency score (higher = more potent)": -0.904}, {"sequence": "TTCATCATACAAGACAAGCACA", "sensor-assay potency score (higher = more potent)": -1.02}, {"sequence": "TCTGCAGTGATCTGCTTGCTGG", "sensor-assay potency score (higher = more potent)": -0.995}, {"sequence": "TCTCTTGTCCACACCACCCAGG", "sensor-assay potency score (higher = more potent)": -0.852}, {"sequence": "ATGGATAGGAAGTCAACCCGGC", "sensor-assay potency score (higher = more potent)": -0.119}, {"sequence": "TTTGTAGATCTTAACCAGGCAG", "sensor-assay potency score (higher = more potent)": -0.343}, {"sequence": "TCGGTAGATGATAATACCCTGC", "sensor-assay potency score (higher = more potent)": -0.461}, {"sequence": "TATCTGATGACATTGGCCAGGT", "sensor-assay potency score (higher = more potent)": 0.271}]}]}
